# Laboratory results taken from PubChem BioAssay AID1259415 (National Center for Advancing Translational Sciences (NCATS), 2018).
# Screen size: about 410,000 compounds; about 18,000 (4.4%) were called active. About 7% were inconclusive and are not listed. The sample holds actives, similar compounds and a random draw of the others, so the mix is not that of the screen. No stated cut-off is given here; in the data, active means activity change below about -60%; inconclusive means no clear call, values can overlap the other calls; inactive means above about -39%.
# Assay: qHTS Assay for inhibitors of the human cytomegalovirus (HCMV)
# Settings: HFF cells, HCMV-luciferase reporter, 72 h; at 57.5 µM; hits give low values
# Excerpt: NCGC Assay Overview: Infection with human cytomegalovirus (HCMV) continues to pose significant threats for pregnant women and immunocompromised hosts. HCMV causes serious morbidity and mortality in transplant recipients, and congenital HCMV is the leading infectious cause of mental retardation and deafness in children. In the 1990s, the annual costs associated with the disease burden of congenital CMV were estimated at around $2 billion. A HCMV vaccine is not available yet and HCMV therapies result in intolerable side effects and emergence of drug resistant viruses. […] Towards this goal we have developed and characterized a luciferase HCMV reporter that was initially used in 96 well plates and then optimized to 1536-well plates for utilization in screening of the MLSMR collection, the NGCG diversity collection and the NCGC Pharmaceutical Collection of approved and investigational drugs.
# NCGC Assay Protocol Summary:
# This is a cell-based assay for HCMV inhibition in HFFs cells. The screening used 2 compound doses and the HCMV-luciferase at MOI of 1 PFU/cell. Cells were treated and infected with HCMV. At 72 h post infection cell lysates were collected and luciferase activity was determined using the Glomax-Multi + Detection System (Promega, Madison, WI). Data were normalized to the controls for basal activity (buffer only) and known HCMV inhibitors Salinmoycin.
# 1536-well assay protocol for the assay:
# (1) Add 3 ul CMV/HFF cell culture. 1000 cells/well in DMEM nirmal media.
# (2) Incubate 16 hr at 37C.
# (3) Add 23 nl control compound, 10uM of Salinomycin.
# (4) Add 23 nl compounds in DMSO solution.
# (5) Add 3 ul CMV suspension. Final 1 puf/ul, Virus stock 2000pfu/ul
# (6) Incubate 72 hrs at 37C.
# (7) Add 4 ul OneGlo Luc Reagent.
# (8) Incubate 5 min at room temperature.
# On the % scale 0 is the no-effect control and ±100 the full control effect.
row,Compound,"activity change, negative = inhibition"
1,NC(c1csc(NC(=O)Nc2ccccc2Oc2ccccc2)n1)c1ccccc1Cl (stereo unspecified),-24.7% (inactive)
2,Cc1cccc(NC(=O)c2ccc3nc(C(C)C)oc3c2)c1C,-5.74% (inactive)
3,CCC(=O)c1ccc(OCC(O)Cn2nc(C)c(C(C)=O)c2C)cc1 (stereo unspecified),-74.9% (active)
4,CCOc1cccc(CC(=O)N2CCc3c([nH]c4ccccc34)C2c2ccc(OC)cc2)c1OCC (stereo unspecified),31.4% (inactive)
5,CCOC(=O)C1SC2(C(F)(F)C(F)F)CC1(O)c1c(c(OC)c3occc3c1OC)O2 (stereo unspecified),-23.2% (inactive)
6,O=C(CCc1ccc(S(=O)(=O)N2CCOCC2)cc1)Nc1ccc2ccccc2c1,-9.83% (inactive)
7,COC(=O)C(c1ccccc1)N1CCCCCC1 (stereo unspecified),-22.2% (inactive)
8,NS(=O)(=O)c1ccc(CNC(=O)c2cc(S(=O)(=O)N3CCOCC3)ccc2N2CCCC2)cc1,-10.4% (inactive)
9,CCC(=O)Nc1ccc2nc(SCC(=O)N3CCc4ccccc43)sc2c1,29.6% (inactive)
10,COc1cc(C2c3c(oc4ccccc4c3=O)C(=O)N2c2nc(C)c(C)s2)ccc1O (stereo unspecified),-20.1% (inactive)
11,COc1ccc(C)cc1Nc1n[n+](-c2ccccc2)c(-c2cccc(Cl)c2Cl)s1,8% (inactive)
12,COc1cccc(-n2c(=O)c3c(C)c(C(=O)N(C)C)sc3n(Cc3cccc(C)c3)c2=O)c1,-2.38% (inactive)
13,COc1ccccc1NC(=O)CSc1oc(-c2ccco2)nc1S(=O)(=O)c1ccc(Br)cc1,12.2% (inactive)
14,CC[C@]1(O)C[C@@H]2CN(CCc3c([nH]c4ccccc34)[C@@](C(=O)OC)(c3cc4c(cc3OC)N(C)[C@H]3[C@@](O)(C(=O)OC)[C@H](OC(C)=O)[C@]5(CC)C=CCN6CC[C@]43[C@@H]65)C2)C1,-99.7% (active)
15,CCOc1ccc(N2CC(C)Cn3c2nc2c3c(=O)n(Cc3c(F)cccc3Cl)c(=O)n2C)cc1 (stereo unspecified),-9.51% (inactive)
16,CC(Sc1oc(-c2ccco2)nc1S(=O)(=O)c1ccc(Br)cc1)c1ccccc1 (stereo unspecified),0.136% (inactive)
17,COc1ccc(-c2cc(C(=O)Nc3sc4c(c3C(N)=O)CCCC4)no2)cc1,21.3% (inactive)
18,CCc1ccc(N(CC(=O)Nc2sc3c(c2C(=O)OC)CCCC3)S(C)(=O)=O)cc1,40.2% (inactive)
19,Cc1nc2ccccc2c(-c2ccccc2)c1C(=O)c1ccccc1,-104% (active)
20,CC[C@]12c3[nH]c4cc(CCC(=O)N(C)C)ccc4c3CCN1C(=O)[C@@H](CC(=O)NCCCN(C)C)C[C@@H]2C(=O)N1CCN(C(=O)c2ccco2)CC1,-18.4% (inactive)
21,CCCCC(=O)OC1=CN(Cc2ccccc2)S(=O)(=O)c2ccccc21,-6.62% (inactive)
22,C=CCn1c(SCC(N)=O)nnc1-c1cc2c(s1)CCC(CC)C2 (stereo unspecified),-11.3% (inactive)
23,Cc1cccc(CS(=O)(=O)c2ncc(Cl)c(C(=O)Nc3ccc(F)cc3)n2)c1,-110% (active)

row,Compound,"activity change, negative = inhibition"
1,Cc1nn(Cc2ccccc2)c(C)c1NS(=O)(=O)c1ccccc1,18.1% (inactive)
2,Cc1nn(C(=O)c2c(F)cccc2F)c(C)c1S(=O)(=O)N1CCOCC1,9.99% (inactive)
3,CCN(c1ncnc2c1cnn2-c1ccc(C)cc1)C1CCCCC1,-79.6% (active)
4,CCOC(=O)C1CN(S(=O)(=O)c2ccc(OC)cc2)c2cc(Cl)ccc2O1 (stereo unspecified),-61.8% (active)
5,COc1ccc(OC)c(-c2csc(-c3c(N)c(C(=O)c4ccccc4)n4ccccc34)n2)c1,5.78% (inactive)
6,CNC(=S)N/N=C/c1ccc(N2CCOCC2)s1,26.5% (inactive)
7,COc1ccc(-c2nc3nc(C)cc(C)n3c2Nc2c(C)cccc2C)cc1,-8% (inactive)
8,CCS(=O)(=O)N1CCC(n2c(C)nc3cccnc32)CC1,-0.684% (inactive)
9,CC(C)(C)Oc1ccccc1Nc1nc(NCCO)nc(N2CCCC2)n1,1.45% (inactive)
10,O=C(NCCS(=O)(=O)N1CCN(c2ccc(F)cc2)CC1)c1ccccc1Br,20.8% (inactive)
11,CCOc1ccc2nc(N3CCCC(C(=O)Nc4cc(C)ccc4C)C3)sc2c1 (stereo unspecified),69.3% (inactive)
12,CCOc1ccc(NC(=O)Cn2cc(C(=O)c3ccc(C)cc3)c(=O)c3cc4c(cc32)OCCO4)cc1,11.7% (inactive)
13,O=C(NCc1cccnc1)c1ccc(CS(=O)(=O)c2ccc(Br)cc2)o1,-24.5% (inactive)
14,Cc1cc(OCC(=O)Nc2ncn[nH]2)c(C)c(C)c1Br,1.07% (inactive)
15,CCn1c(Cc2cccs2)nnc1SCC(=O)c1ccc(C)cc1,47.4% (inactive)
16,CCC[C@H]1CCCC/C=C\CCCC(=O)OCCN1C(=O)OC(C)(C)C,-71.3% (active)
17,Cc1nc2nc(C)c(NS(=O)(=O)c3ccc(C(C)(C)C)cc3)c(=O)n2[nH]1,2.48% (inactive)
18,CN(O)C(=S)c1ccccc1,-97.9% (active)
19,O=C(CCc1nnc2ccc(NCCCN3CCCC3=O)nn12)NCc1ccccc1Cl,0% (active)
20,CCCN(CCC)c1c([N+](=O)[O-])c(=O)oc2ccccc12,-7.74% (inactive)
21,CC(C)CC(=O)Nc1ccc(Cc2ccncc2)cc1,-32.9% (inactive)
22,COc1ccc(OCc2ccc(-c3nc(C#N)c(N4CCN(c5ccccc5)CC4)o3)o2)cc1,2.46% (inactive)
23,Cc1cccc(Cn2c(CN3CCC(C(=O)NCc4ccccc4Cl)CC3)cc3ccccc32)c1,-4.28% (inactive)
